# Measured values taken from the supplement of paper PMC9135407.
# Structures can show the parent of a compound that is named as a salt. About 620 (11%) of roughly 5,800 compounds showed activity. This is one part of a sample in which actives are shown more often than they occur. A number with no mark means an inactive call.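 How the source made its calls: active = score above a cut-off or among the top three wells of a plate; in these data no inactive exceeds 0.85.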
# Test system: primary human hepatic stellate cells (donor 1)
# Experiment: scaled lipid accumulation score (0 = DMSO-like, 1 = nortriptyline-like); higher = stronger HSC inactivation (lipid re-accumulation), active = hit call of the paper
# Details: 48 h
# Experimental: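 Primary lipid accumulation screen in primary human hepatic stellate cell myofibroblasts (donor 1, passage 8) in 384-well plates. 100 nL of library compound was pin-transferred into 30 µL medium in duplicate, and cells were treated for 48 h. The 'Scaled' score combines distance from plate baseline, toxicity and reproducibility penalties, and is normalised to nortriptyline (positive) and DMSO (negative) controls on each plate. A hit is defined as scaled >0.85 or among the top 3 wells per plate.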
# [1] = library stock concentration: 80 uM
# [2] = library stock concentration: 400 uM
# [3] = library stock concentration: 2 mM
# [4] = library stock concentration: 10 mM
# [5] = library stock concentration: 3.33 mM
# [6] = library stock concentration: 1 mM
structure (smiles),measurement,setting,value
O=S(=O)(NCCNC/C=C/c1ccc(Br)cc1)c1cccc2cnccc12 [listing 1 of 2 here],scaled lipid accumulation score,[1],≤ 0
same,scaled lipid accumulation score,[2],≤ 0
same,scaled lipid accumulation score,[3],0.134
CNCCNS(=O)(=O)c1cccc2cnccc12 [H-8 dihydrochloride],scaled lipid accumulation score,[4],0.048
O=S(=O)(NCCNCC=Cc1ccc(Br)cc1)c1cccc2cnccc12,scaled lipid accumulation score,[5],0.01
same,scaled lipid accumulation score,[4],0.542
"O=S(=O)(NCCNC/C=C/c1ccc(Br)cc1)c1cccc2cnccc12 [H-89, Dihydrochloride]",scaled lipid accumulation score,[5],≤ 0
"CNCCNS(=O)(=O)c1cccc2cnccc12 [H-8, Dihydrochloride]",scaled lipid accumulation score,[5],≤ 0
O=S(=O)(NCCNC/C=C/c1ccc(Br)cc1)c1cccc2cnccc12 [listing 2 of 2 here],scaled lipid accumulation score,[4],0.989 (active)
NC(N)=NCCNS(=O)(=O)c1cccc2cnccc12,scaled lipid accumulation score,library stock concentration: 17 mM,0.047
Cl.Cl.O=S(=O)(NCCNC/C=C/c1ccc(Br)cc1)c1cccc2cnccc12 [H 89 dihydrochloride],scaled lipid accumulation score,[4],1.26 (active)
"NC(N)=NCCNS(=O)(=O)c1cccc2cnccc12 [HA 1004, Dihydrochloride]",scaled lipid accumulation score,[5],≤ 0
"CCCCCC(=O)CC[C@H]1[C@H](O)CC(=O)[C@@H]1C/C=C\CCCC(=O)O [13,14-dihydro-15-keto Prostaglandin E2]",scaled lipid accumulation score,[6],≤ 0
O=C1NC(=O)c2cc(Nc3ccc(F)cc3)c(Nc3ccc(F)cc3)cc21,scaled lipid accumulation score,[4],≤ 0
CC1=C(C(=O)OCCN(Cc2ccccc2)c2ccccc2)C(c2cccc([N+](=O)[O-])c2)C(P2(=O)OCC(C)(C)CO2)=C(C)N1 (stereo not drawn) [Efonidipine hydrochloride monoethanolate],scaled lipid accumulation score,[4],≤ 0
COc1ccccc1CNC1CCCNC1c1ccccc1 (stereo not drawn),scaled lipid accumulation score,[4],0.474
CCCCC[C@H](O)/C=C/C=C\C=C\C=C\[C@@H](O)[C@@H](O)CCCC(=O)O [Lipoxin A4],scaled lipid accumulation score,library stock concentration: 100 uM,≤ -0.021
CC(C)N(CCCNC(=O)Nc1ccc(C(C)(C)C)cc1)C[C@H]1O[C@@H](n2ccc3c(N)ncnc32)[C@H](O)[C@@H]1O,scaled lipid accumulation score,[5],0.204
same,scaled lipid accumulation score,[4],0.636
CC(C)N(CCCNC(=O)Nc1ccc(C(C)(C)C)cc1)C[C@H]1O[C@@H](n2cc(Br)c3c(N)ncnc32)[C@H](O)[C@@H]1O [listing 1 of 2 here],scaled lipid accumulation score,[4],1.12 (active)
CC(C)N(CCCNC(=O)Nc1ccc(C(C)(C)C)cc1)C[C@H]1O[C@@H](n2cc(Br)c3c(N)ncnc32)[C@H](O)[C@@H]1O [listing 2 of 2 here],scaled lipid accumulation score,[5],0.805
"CCCCCCCC/C=C/CCCCCCCC(=O)Nc1c(C(C)C)cccc1C(C)C [Oleic Acid-2,6-diisopropylanilide]",scaled lipid accumulation score,[6],≤ 0
CCCCCCCCCCCCCCCCC(=O)NCCO [Heptadecanoyl Ethanolamide],scaled lipid accumulation score,[6],≤ 0
COc1cc2ncn(-c3cc(OCc4ccccc4S(C)(=O)=O)c(C#N)s3)c2cc1OC [IKK-3 Inhibitor IX],scaled lipid accumulation score,[5],≤ 0
COc1cc2ncn(-c3cc(OCc4ccccc4C(F)(F)F)c(C(N)=O)s3)c2cc1OC [listing 1 of 2 here],scaled lipid accumulation score,[4],0.992 (active)
C[C@@H](Oc1cc(-n2cnc3ccc(CN4CCN(C)CC4)cc32)sc1C(N)=O)c1ccccc1C(F)(F)F [listing 1 of 3 here],scaled lipid accumulation score,[1],≤ 0
same,scaled lipid accumulation score,[2],0.039
same,scaled lipid accumulation score,[4],0.788
C[C@@H](Oc1cc(-n2cnc3ccc(CN4CCN(C)CC4)cc32)sc1C(N)=O)c1ccccc1C(F)(F)F [listing 2 of 3 here],scaled lipid accumulation score,[3],0.915 (active)
same,scaled lipid accumulation score,[4],1.2 (active)
C[C@@H](Oc1cc(-n2cnc3ccc(CN4CCN(C)CC4)cc32)sc1C(N)=O)c1ccccc1C(F)(F)F [listing 3 of 3 here],scaled lipid accumulation score,[5],1.22 (active)
COc1cc2ncn(-c3cc(OCc4ccccc4C(F)(F)F)c(C(N)=O)s3)c2cc1OC [listing 2 of 2 here],scaled lipid accumulation score,[1],≤ 0
same,scaled lipid accumulation score,[2],≤ 0
same,scaled lipid accumulation score,[3],≤ 0
same,scaled lipid accumulation score,[4],0.764
CC(C)c1cc(C(=O)N2Cc3ccc(CN4CCN(C)CC4)cc3C2)c(O)cc1O,scaled lipid accumulation score,[5],0.544
same,scaled lipid accumulation score,[4],0.828
O=C1N(c2ccccc2)c2ccccc2C1(Cc1ccncc1)Cc1ccncc1 [Linopirdine dihydrochloride],scaled lipid accumulation score,[4],≤ -0.001
O=C1N(c2ccccc2)c2ccccc2C1(Cc1ccncc1)Cc1ccncc1 [Linopirdine],scaled lipid accumulation score,[4],≤ -0.051
O=C1N(c2ccccc2)c2ccccc2C1(Cc1ccncc1)Cc1ccncc1,scaled lipid accumulation score,[4],≤ 0
O=C(O)c1ccc(-c2ccc3cc(O)c(C45CC6CC(CC(C6)C4)C5)cc3c2)cc1,scaled lipid accumulation score,[4],0.021
CC[C@H]1OC(=O)[C@H](C)C(=O)[C@H](C)[C@@H](O[C@@H]2O[C@H](C)C[C@H](N(C)C)[C@H]2O)[C@](C)(OC)C[C@@H](C)C(=O)[C@H](C)[C@H]2N(CCCCn3cnc(-c4cccnc4)c3)C(=O)O[C@]12C,scaled lipid accumulation score,[4],0.448
CC[C@H]1OC(=O)[C@H](C)C(=O)[C@H](C)[C@@H](O[C@@H]2O[C@H](C)C[C@H](N(C)C)[C@H]2O)[C@](C)(OC)C[C@@H](C)C(=O)[C@H](C)[C@H]2N(CCCCn3cnc(-c4cccnc4)c3)C(=O)O[C@]12C [Telithromycin],scaled lipid accumulation score,[4],≤ -0.027
CCCCC[C@H](O)/C=C/[C@H]1C=CC(=O)[C@H]1C/C=C\CCCC(=O)O [8-iso Prostaglandin A2],scaled lipid accumulation score,[6],≤ 0
CCCCCCCCCCCCCC(=O)N[C@H](CO)[C@H](O)c1ccc([N+](=O)[O-])cc1,scaled lipid accumulation score,[6],0.012
CC(C)C[C@@H](/C=C/S(C)(=O)=O)NC(=O)[C@H](CC(C)C)NC(=O)[C@H](CC(C)C)NC(=O)OCc1ccccc1,scaled lipid accumulation score,library stock concentration: 9.1 mM,0.738
OC1CCC(Nc2ncc3nc(Nc4c(F)cc(F)cc4F)n([C@@H]4CCOC4)c3n2)CC1 (stereo partly drawn),scaled lipid accumulation score,[1],≤ 0
same,scaled lipid accumulation score,[2],≤ 0
same,scaled lipid accumulation score,[3],≤ 0
same,scaled lipid accumulation score,[4],≤ 0
O=C1O/C(=C/Br)CC[C@@H]1c1cccc2ccccc12 [(R)-Bromoenol lactone],scaled lipid accumulation score,[6],0.064
CCOC(=O)C1(CCCCCCOc2ccc(Cl)cc2)CO1 (stereo not drawn),scaled lipid accumulation score,[4],≤ 0
O=C(O)CCC/C=C\C[C@@H]1[C@@H](/C=C/[C@@H](O)Cc2ccccc2)[C@H](O)C[C@@H]1O [16-phenyl tetranor Prostaglandin F2.alpha.],scaled lipid accumulation score,[6],≤ 0
